Data: PubChem BioAssay (EPA / NIEHS)
Results filed as inconclusive are left out. Activity calls are given as the source filed them. The calls were made as follows: active = hit-call score of the fitted dose curve at least 0.9, where 1 is the maximum; inconclusive = response in the unintended direction; inactive = score below 0.9.

Target: human Colony Stimulating Factor 1 Receptor (CSF1R), CSF1R (gene 1436) (UniProt P07333)
Test: NVS_ENZ_hCSF1R: NovaScreen (NVS) Enzymatic Assay for human Colony Stimulating Factor 1 Receptor (CSF1R) (AID 2283150)
Outline: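 Compounds screened in duplicate at 25 uM, then concentration-response (top 50 uM) for those passing threshold such as 30% inhibition; recombinant CSF1R activity measured 1 h post-dosing via fluorescent substrate/product mobility-shift separation, loss of signal versus DMSO.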

human Colony Stimulating Factor 1 Receptor (CSF1R), CSF1R (gene 1436), sequence (P07333 whole entry, looked up): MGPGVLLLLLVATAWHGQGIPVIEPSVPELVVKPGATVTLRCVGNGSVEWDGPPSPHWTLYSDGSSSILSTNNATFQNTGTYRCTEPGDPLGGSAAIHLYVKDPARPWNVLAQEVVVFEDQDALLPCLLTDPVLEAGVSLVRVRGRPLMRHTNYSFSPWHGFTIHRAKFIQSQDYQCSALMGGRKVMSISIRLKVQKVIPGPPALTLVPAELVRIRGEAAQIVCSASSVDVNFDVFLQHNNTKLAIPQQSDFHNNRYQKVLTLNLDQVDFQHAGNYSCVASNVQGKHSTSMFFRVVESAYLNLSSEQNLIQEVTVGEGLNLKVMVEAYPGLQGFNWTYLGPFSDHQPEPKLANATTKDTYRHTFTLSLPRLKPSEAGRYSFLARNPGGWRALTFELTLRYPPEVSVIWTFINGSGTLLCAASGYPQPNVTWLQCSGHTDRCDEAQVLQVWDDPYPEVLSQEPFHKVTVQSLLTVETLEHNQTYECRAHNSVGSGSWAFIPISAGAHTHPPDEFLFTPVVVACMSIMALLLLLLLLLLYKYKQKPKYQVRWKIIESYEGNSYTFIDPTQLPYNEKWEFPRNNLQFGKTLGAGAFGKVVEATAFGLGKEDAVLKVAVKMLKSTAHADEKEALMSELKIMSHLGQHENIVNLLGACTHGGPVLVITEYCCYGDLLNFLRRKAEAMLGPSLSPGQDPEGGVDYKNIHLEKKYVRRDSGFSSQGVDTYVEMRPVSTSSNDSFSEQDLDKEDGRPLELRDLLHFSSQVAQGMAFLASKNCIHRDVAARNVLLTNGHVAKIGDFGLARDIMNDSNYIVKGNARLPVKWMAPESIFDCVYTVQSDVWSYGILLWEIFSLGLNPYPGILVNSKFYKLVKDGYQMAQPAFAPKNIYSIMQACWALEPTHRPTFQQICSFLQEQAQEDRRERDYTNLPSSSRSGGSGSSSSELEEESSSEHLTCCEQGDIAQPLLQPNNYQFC

outcome, inactive:
Cc1oc2c(NC(=O)c3c(Cl)cccc3Cl)cccc2c1C(C)(C)O
CCCC(=O)OCCC(C)C
C[C@]12CC[C@@H]3c4ccc(O)cc4CC[C@H]3[C@@H]1CC[C@H]2O

Target: human Dual Specificity Protein Phosphatase 3 (DUSP3), DUSP3 (gene 1845) (UniProt P51452)
Test: NVS_ENZ_hDUSP3: NovaScreen (NVS) Enzymatic Assay for human Dual Specificity Protein Phosphatase 3 (DUSP3) (AID 2283152);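 also: phosphatase activity of recombinant human DUSP3 on a fluorogenic substrate without cells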
Outline: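 Cell-free fluorescence-intensity enzyme activity assay with recombinant protein and substrate; loss of signal fitted relative to DMSO baseline. Primary screen in duplicate at 25 uM, actives then run in concentration series; measured 0 h after dosing.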

human Dual Specificity Protein Phosphatase 3 (DUSP3), DUSP3 (gene 1845), sequence (P51452 whole entry, looked up): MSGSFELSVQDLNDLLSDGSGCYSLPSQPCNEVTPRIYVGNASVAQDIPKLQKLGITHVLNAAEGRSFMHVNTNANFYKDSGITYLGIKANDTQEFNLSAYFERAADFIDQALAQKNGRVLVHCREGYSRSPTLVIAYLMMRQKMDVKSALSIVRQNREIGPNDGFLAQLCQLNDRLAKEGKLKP

AC50, active:
OC12N=C(c3ccccc3)SC1Cc1cc(Cl)ccc12 (stereo unspecified) 4.92 µM
O=C1c2ccccc2C(=O)N1CCc1noc(-c2ccc(CN3CCCCCC3)s2)n1 19.9 µM
O=C1CCC(C2CCCCC2)CC1 22.2 µM
Cc1cc(F)ccc1-c1cc(N2CC[C@@H](O)[C@H]2CO)ncc1N(C)C(=O)C(C)(C)c1cc(C(F)(F)F)cc(C(F)(F)F)c1 12.3 µM
Cc1ccc2oc(CN(Cc3ccccc3)C(=O)Nc3c(F)cc(F)cc3F)c(-c3ccc(Cl)cc3)c2c1 9.32 µM

outcome, inactive:
Cc1c2ccccc2c(C)c2c1ccc1ccccc12
CCCCCCCCOc1ccc(C(=O)c2ccccc2)c(O)c1

Target: human Elastase, ELANE (gene 1991) (UniProt P08246)
Test: NVS_ENZ_hElastase: NovaScreen (NVS) Enzymatic Assay for human Elastase (AID 2283153)
Outline: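 Concentration-response to 50 uM max, run singly for chemicals passing a threshold (e.g., 30% inhibition) in a duplicate 25 uM single-point screen. Neutrophil-derived human elastase, absorbance read-out of enzyme activity at 1.5 h; DMSO baseline.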

human Elastase, ELANE (gene 1991), sequence (P08246 whole entry, looked up): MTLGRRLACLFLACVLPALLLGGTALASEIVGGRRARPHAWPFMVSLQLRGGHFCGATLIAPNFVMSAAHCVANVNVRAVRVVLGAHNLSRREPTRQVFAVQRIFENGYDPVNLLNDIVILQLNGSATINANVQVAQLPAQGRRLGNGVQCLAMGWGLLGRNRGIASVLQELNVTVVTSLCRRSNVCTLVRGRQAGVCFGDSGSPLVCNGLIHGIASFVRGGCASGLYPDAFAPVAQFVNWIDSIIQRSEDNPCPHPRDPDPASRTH

AC50, active:
Cc1c2ccccc2c(C)c2c1ccc1ccccc12 14.3 µM
O=C1CCC(C2CCCCC2)CC1 10 µM
CCCCCCCCCCCO 27.4 µM

outcome, inactive:
CC[C@@H]1C[C@H](N(Cc2cc(C(F)(F)F)cc(C(F)(F)F)c2)C(C)=O)c2cc(C(F)(F)F)ccc2N1C(=O)OC(C)C
O=C1O[C@H]([C@@H](O)CO)C(O)=C1O

Target: human Esterase Plasma (ES), BCHE (gene 590) (UniProt P06276)
Test: NVS_ENZ_hES: NovaScreen (NVS) Enzymatic Assay for human Esterase Plasma (ES) (AID 2283157)
Outline: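 Primary single-concentration screen at 25 uM in duplicate, then concentration-response to a 50 uM top dose. Human plasma esterase activity detected colorimetrically after 0.25 h incubation, with DMSO as baseline.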

human Esterase Plasma (ES), BCHE (gene 590), sequence (P06276 whole entry, looked up): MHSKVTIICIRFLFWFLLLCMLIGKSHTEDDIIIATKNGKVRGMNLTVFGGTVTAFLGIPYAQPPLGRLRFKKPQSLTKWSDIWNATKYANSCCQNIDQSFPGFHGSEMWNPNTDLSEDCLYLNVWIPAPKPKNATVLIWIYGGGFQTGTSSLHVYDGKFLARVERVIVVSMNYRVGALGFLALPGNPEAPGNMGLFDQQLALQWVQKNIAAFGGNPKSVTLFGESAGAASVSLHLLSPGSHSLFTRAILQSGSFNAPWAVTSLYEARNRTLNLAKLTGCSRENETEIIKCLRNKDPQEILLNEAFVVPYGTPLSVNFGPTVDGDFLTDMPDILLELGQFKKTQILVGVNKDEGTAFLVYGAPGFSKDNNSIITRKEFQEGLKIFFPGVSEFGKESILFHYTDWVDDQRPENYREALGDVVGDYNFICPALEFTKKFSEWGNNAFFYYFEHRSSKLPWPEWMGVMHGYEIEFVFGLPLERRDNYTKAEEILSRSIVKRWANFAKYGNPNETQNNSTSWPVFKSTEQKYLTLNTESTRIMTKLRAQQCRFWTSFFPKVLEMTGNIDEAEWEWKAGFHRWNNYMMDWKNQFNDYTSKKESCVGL

outcome, inactive:
Cc1occc1C(=O)Nc1ccc(C(=O)N2CCC(F)(F)/C(=C\C(=O)N3CCC(N4CCCCC4)CC3)c3ccccc32)cc1
Cc1c2ccccc2c(C)c2c1ccc1ccccc12
c1ccc(C[n+]2cccc3ccccc32)cc1
C[C@]12CC[C@@H]3c4ccc(O)cc4CC[C@H]3[C@@H]1CC[C@H]2O

AC50, active:
O=C1c2ccccc2C(=O)N1CCc1noc(-c2ccc(CN3CCCCCC3)s2)n1 18.2 µM
COc1cccc([C@H](O)C2CCN(CCc3ccc(F)cc3)CC2)c1OC 18.2 µM

Target: human Ephrin type-A Receptor 1 (EphA1), EPHA1 (gene 2041) (UniProt P21709)
Test: NVS_ENZ_hEphA1: NovaScreen (NVS) Enzymatic Assay for human Ephrin type-A Receptor 1 (EphA1) (AID 2283158);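 also: activity is signal loss versus DMSO meaning EphA1 kinase inhibition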
Outline: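 Here the EphA1 protein is recombinant and the substrate fluorescent, with electrophoretic separation before fluorescence detection at 1 hour. Signal loss against DMSO defines activity; plate controls included; follow-up concentration series reach 50 uM.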

human Ephrin type-A Receptor 1 (EphA1), EPHA1 (gene 2041), sequence (P21709 whole entry, looked up): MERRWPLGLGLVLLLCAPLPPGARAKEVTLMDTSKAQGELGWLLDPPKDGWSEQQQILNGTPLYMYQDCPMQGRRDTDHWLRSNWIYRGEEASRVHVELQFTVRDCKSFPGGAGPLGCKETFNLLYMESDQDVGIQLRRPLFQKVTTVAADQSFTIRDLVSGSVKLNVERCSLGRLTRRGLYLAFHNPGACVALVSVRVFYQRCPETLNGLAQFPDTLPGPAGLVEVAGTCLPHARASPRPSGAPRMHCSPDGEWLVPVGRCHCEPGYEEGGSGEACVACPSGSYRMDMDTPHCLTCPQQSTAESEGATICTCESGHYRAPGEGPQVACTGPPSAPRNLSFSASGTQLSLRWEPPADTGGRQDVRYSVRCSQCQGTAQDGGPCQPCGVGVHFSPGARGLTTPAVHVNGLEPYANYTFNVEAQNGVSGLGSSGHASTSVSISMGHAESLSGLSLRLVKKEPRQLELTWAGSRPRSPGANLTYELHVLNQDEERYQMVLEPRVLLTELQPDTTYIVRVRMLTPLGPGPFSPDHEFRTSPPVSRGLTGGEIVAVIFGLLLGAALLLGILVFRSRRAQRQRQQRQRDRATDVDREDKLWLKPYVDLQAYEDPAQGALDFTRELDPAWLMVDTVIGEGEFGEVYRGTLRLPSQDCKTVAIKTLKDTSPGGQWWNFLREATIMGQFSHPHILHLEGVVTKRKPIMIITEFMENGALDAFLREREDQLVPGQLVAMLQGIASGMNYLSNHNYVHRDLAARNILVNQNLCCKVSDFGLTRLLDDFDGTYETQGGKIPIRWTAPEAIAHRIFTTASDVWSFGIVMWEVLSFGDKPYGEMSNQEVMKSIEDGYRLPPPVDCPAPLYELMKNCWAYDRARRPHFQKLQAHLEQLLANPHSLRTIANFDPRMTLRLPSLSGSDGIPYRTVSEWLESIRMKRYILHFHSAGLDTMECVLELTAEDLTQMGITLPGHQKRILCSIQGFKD

outcome, inactive:
CCCCCCCCN(C)CCCCCCCC
CC(O)CC(C)(C)O (stereo unspecified)
CC1(C)NC(=O)N(c2ccc([N+](=O)[O-])c(C(F)(F)F)c2)C1=O
CCCCCc1ccc(N)cc1
O=C1O[C@H]([C@@H](O)CO)C(O)=C1O
